CYP2C9 inhib: blocks human cytochrome P450 2C9. CYP2C9 Supersomes, luciferin-H conversion, luminescence. inhibition, % at 5 µM. 96,000 tested, 20% active;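 active means blocking of liver enzyme CYP2C9 beyond about 50% at 5 µM, limit read from the data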
Target sequence (P11712 whole entry, looked up): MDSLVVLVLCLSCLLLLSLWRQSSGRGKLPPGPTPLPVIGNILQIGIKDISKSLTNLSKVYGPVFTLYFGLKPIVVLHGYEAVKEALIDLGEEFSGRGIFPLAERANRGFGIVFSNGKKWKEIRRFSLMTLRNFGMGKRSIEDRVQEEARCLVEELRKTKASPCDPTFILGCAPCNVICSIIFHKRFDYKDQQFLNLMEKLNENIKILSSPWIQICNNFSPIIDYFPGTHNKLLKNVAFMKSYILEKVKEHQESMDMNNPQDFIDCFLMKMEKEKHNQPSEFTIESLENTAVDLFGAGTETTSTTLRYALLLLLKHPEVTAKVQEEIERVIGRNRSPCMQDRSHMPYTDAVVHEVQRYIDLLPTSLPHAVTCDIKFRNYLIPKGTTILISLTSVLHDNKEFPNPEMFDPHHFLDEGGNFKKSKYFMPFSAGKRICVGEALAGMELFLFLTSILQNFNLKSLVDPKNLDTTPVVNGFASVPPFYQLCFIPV
CYP2C19 activ: activators of human cytochrome P450 2C19; recombinant CYP2C19, luciferin-H EGE luminescence; stronger effect = higher value; 0 = fully inhibited enzyme, 1 = untreated enzyme; 96,000 tested, under 10 active; activation factor at 5 µM; AID 1025; P33261;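 active means activation factor of at least 2 at 5 µM in the primary screen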;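 further: 0 = wells with 2.5 mM tranylcypromine and 1 = vehicle-only wells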
EphB4 antag: antagonists of human EphB4-ephrin-B2 interaction | P54760 | EphB4 LBD / TNYL-RAW-Alexa532 peptide, fluorescence polarization | inhibition, % at 7 µM | 97,000 tested, 0.15% active | AID 720;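 active means inhibition above the screen-wide mean inhibition plus 3 SD, cut at about 15% in these data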;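 further: 0% = DMSO wells and 100% = excess unlabeled TNYL-RAW peptide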
CYP2C19 inh: blocks human cytochrome P450 2C19; CYP2C19 Supersomes, luciferin-H EGE luminescence, 30 min; inhibition, % at 5 µM; 96,000 tested, 21% active;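 active means CYP2C19 inhibition above a set limit at 5 µM in the primary screen, cut at about 50% in these data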;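 further: plate controls were negative control wells for no effect and 2.5 mM tranylcypromine positive control for full effect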
CYP2C9 act: increases human cytochrome P450 2C9 activity; 96,000 tested, 1.4% active; P11712; recombinant CYP2C9, luciferin-H conversion, luminescence; stronger effect = higher value; factor 1 = untreated enzyme, 0 = blocked; activation factor at 5 µM;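 active means activation factor of 2 or more for CYP2C9 at a 5 µM dose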;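 further: 0 = sulfaphenazole-blocked wells and 1 = vehicle-only wells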
Active calls of the source: *; · = no result given. Hits are enriched below; roughly 27% of the tested compounds scored in any of these assays.

SMILES	CYP2C9 inhib	CYP2C19 activ	EphB4 antag	CYP2C19 inh	CYP2C9 act
O=C(CCN1CCOCC1)NCC1COc2ccccc2O1 (stereo not given)	·	·	0	·	·
c1csc(Cn2nnnc2CN2CCN(c3nc4ccccc4s3)CC2)c1	12	1	2	0	0.9
N=c1c(S(=O)(=O)c2ccccc2)cc2c(=O)n3ccccc3nc2n1CC1CCCO1 (stereo not given)	28	1	0	3	0.7
O=C(Nc1ccc(Cl)cc1)NC1CCCCC1Cc1ccco1 (stereo not given)	59*	0.9	-1	10	0.4
Cc1ccc(CSC2=Nc3ccccc3C3=NC(CCC(=O)NCc4ccco4)C(=O)N23)cc1 (stereo not given)	87*	0.8	3	21	0.1
CCCNC(=O)CC1Sc2ccccc2NC1=O (stereo not given)	-136	0.7	0	30	2.4*
Cc1nn(CCC(=O)NNC(=S)Nc2cccc(Cl)c2)c(C)c1[N+](=O)[O-]	·	·	-4	·	·
Cc1ccc(NC(=S)c2nc3ccccc3s2)cc1	9	0.9	-13	7	0.9
COc1cc(/C=N/NC(=Nc2ccc(C)cc2)c2nc3ccccc3s2)ccc1O	94*	0.8	5	24	0.1
Cc1cc(C)n(CC2CC(=O)N(c3ccc(F)c(Cl)c3)C2=O)n1 (stereo not given)	1	0.7	2	30	1
COc1ccc(S(=O)(=O)Nc2nc3ccccc3s2)cc1	50*	0.9	-1	8	0.5
CCC(C)NS(=O)(=O)c1ccc(S(=O)(=O)N(CC(=O)Nc2ccccc2)Cc2ccco2)cc1 (stereo not given)	42	0.7	3	29	0.6
CC1CCCCC1NC(=S)Nc1ccc(SC(F)F)cc1 (stereo not given)	-125	0.4	4	61*	2.3*
CCc1ccccc1OCCCCN1CCCC1	0	0.6	0	37	1
CC(=O)Nc1ccccc1OCC(=O)c1ccc2c(c1)OCO2	16	0.8	4	20	0.8
O=C(O)c1cc2n(n1)C(C(F)(F)F)CC(c1ccccc1)N2 (stereo not given)	-1	1	-14	-1	1
Cc1ccc(-c2cc(C(F)F)n3ncc(C(=O)N4CCN(c5cccc(C)c5C)CC4)c3n2)cc1	68*	1	-2	0	0.3
O=C(Nc1nnc(-c2ccco2)s1)c1ccccc1	-28	0.9	·	14	1.3
CC(=O)c1cccc(NC(=O)CCS(=O)(=O)c2cccc3nonc23)c1	12	0.8	·	22	0.9
COCCn1c(C)cc(C(=O)CSc2nc(C)cc(C)c2C#N)c1C	-14	0.2	4	78*	1.1
Cc1ccccc1N(CC(=O)N/N=C/c1cc(C)n(-c2ccccc2C)c1C)S(C)(=O)=O	58*	0.9	-1	10	0.4
CCCCOC(=O)c1ccc(NC(=O)CSC2=Nc3ccccc3C3CC=NN23)cc1 (stereo not given)	86*	0.6	1	38	0.1
O=C(CC1Oc2ccccc2NC1=O)NCCCN1CCOCC1 (stereo not given)	0	1.2	-6	-16	1
COc1ccc(C(=O)N(Cc2ccco2)C(C(=O)NC2CCCC2)c2ccc(O)cc2)cc1OC (stereo not given)	56*	0.5	-7	50*	0.4
COc1ccc(OC)c2[nH]c(=O)c(CCNC(=O)c3cc4ccccc4o3)cc12	36	0.4	·	63*	0.6
SMILES	CYP2C9 inhib	CYP2C19 activ	EphB4 antag	CYP2C19 inh	CYP2C9 act
CC(C)n1c(CNC(=O)c2ccccc2)nc2ccccc21	2	0.1	·	86*	1
O=C1C=C(NCc2ccco2)CC(c2ccc(Cl)cc2)C1 (stereo not given)	32	0.4	-6	62*	0.7
O=C1CC(c2cccc(F)c2)SC(N(c2ccccc2)c2ccccc2)=N1 (stereo not given)	18	0.7	10	28	0.8
O=C(O)CN1C(=O)CC(Cc2ccc(Cl)cc2)C1=O (stereo not given)	7	1	-1	0	0.9
O=C1COc2ccc(C(=O)NCc3ccc4c(c3)OCO4)cc2N1	25	0.6	-6	43	0.7
COC(=O)c1c(NC(=O)Cc2cccs2)sc2c1CCCC2	35	0.8	3	22	0.7
Cc1cc(C)c2cc(CN(Cc3ccc4c(c3)OCO4)Cc3nnnn3Cc3ccco3)c(=O)[nH]c2c1	80*	0.3	7	67*	0.2
O=C(Nc1ccccc1N1CCOCC1)c1cnccn1	-2	1	0	0	1
Cc1ccnc(NC(=O)CCC(=O)N(CC(=O)NC2CCCCC2)CC2CCCO2)c1 (stereo not given)	31	0.9	-8	9	0.7
COc1ccc(-c2nnnn2C)cc1S(=O)(=O)NCCc1ccccc1	·	·	-9	·	·
CCCCn1c(-c2csc3c2CCCC3)n[nH]c1=S	89*	0.3	2	70*	0.1
Cc1nc(SCC(N)=O)[nH]c(=O)c1CCC(C)C	9	1	0	-2	0.9

Bioassay records from PubChem.
